# Screens: PubChem, National Center for Advancing Translational Sciences (NCATS)
# ALDH1A1 inh: qHTS Assay for Inhibitors of Aldehyde Dehydrogenase 1 (ALDH1A1); Purified ALDH1A1, NADH fluorescence, propionaldehyde substrate; Potency, µM (titrated, usually from 75.3 µM), hits mostly inhibitors; 220,000 tested, 7.3% active; AID 1030, 2008; active = well fitted inhibition curve with a large enough effect, not every such curve was filed as active; inconclusive = small, poorly fitted or top-dose-only effect, or another doubt; inactive = no such curve, though single readings can be large or run the other way
# HPGD inh: qHTS Assay for Inhibitors of HPGD (15-Hydroxyprostaglandin Dehydrogenase); AID 894, 2007; purified HPGD, NADH fluorescence kinetic, PGE2 substrate; 15-hydroxyprostaglandin dehydrogenase [NAD(+)] (Homo sapiens), P15428; 150,000 tested, 4.3% active; Potency, µM, usual class: inhibitors; active = well fitted inhibition curve with a large enough effect, not every such curve was filed as active; inconclusive = small, poorly fitted or top-dose-only effect, or another doubt; inactive = no such curve, though single readings can be large or run the other way
# Target sequence (P15428 whole entry, looked up): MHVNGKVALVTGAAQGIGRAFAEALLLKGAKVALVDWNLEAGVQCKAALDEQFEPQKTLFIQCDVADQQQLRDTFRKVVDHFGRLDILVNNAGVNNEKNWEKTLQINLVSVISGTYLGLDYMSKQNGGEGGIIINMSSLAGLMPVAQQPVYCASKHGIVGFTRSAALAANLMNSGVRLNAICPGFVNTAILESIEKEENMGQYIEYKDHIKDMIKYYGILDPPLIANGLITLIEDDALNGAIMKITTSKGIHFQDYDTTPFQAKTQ
#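 20 nM HPGD preincubated 15 min at room temperature with compound in 50 mM Tris-HCl pH 8, 0.01% Tween 20. Started with 1 mM NAD+ and 30 uM prostaglandin E2; NADH fluorescence (360/450 nm) read 5 times over 30-s intervals, last minus first.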
# IMPase inh: qHTS Assay for Identifying the Cell-Membrane Permeable IMPase Inhibitors; inhibition (IP1 accumulation), % at 46.1 µM; CHO-M1 cells, IP1 accumulation, HTRF TR-FRET ratio; Inositol monophosphatase 1 (Rattus norvegicus), P97697; 120,000 tested, under 10 active; AID 901, 2007; active = well fitted curve in the direction sought with a large enough effect in the signal ratio, not every such curve was filed as active; inconclusive = small, poorly fitted or top-dose-only effect, or a change in a side signal; inactive = no such curve, though single readings can be large or run the other way; the % refers to the signal ratio;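 also: cells stimulated with carbachol in lithium chloride buffer; higher means more IMPase inhibition seen as more IP1 and lower FRET ratio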
# Target sequence (P97697 whole entry, looked up): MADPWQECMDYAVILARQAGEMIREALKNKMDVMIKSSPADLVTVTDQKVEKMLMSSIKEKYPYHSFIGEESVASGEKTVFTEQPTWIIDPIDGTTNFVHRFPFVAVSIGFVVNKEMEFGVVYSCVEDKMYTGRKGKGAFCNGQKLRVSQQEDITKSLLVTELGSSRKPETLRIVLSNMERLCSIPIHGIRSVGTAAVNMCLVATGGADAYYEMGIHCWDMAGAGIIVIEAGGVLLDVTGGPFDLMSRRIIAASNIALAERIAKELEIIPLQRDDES
#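 Seeded CHO-M1 cells were dosed with compound at up to 46 uM, stimulated with carbachol for 30 min, then lysed in IP-One detection reagents. Higher IP1 lowers the TR-FRET signal.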
# ALOX12 inhib: qHTS Assay for Inhibitors of 12-hLO (12-human lipoxygenase); Polyunsaturated fatty acid lipoxygenase ALOX12 (Homo sapiens), P18054; purified 12-hLO, xylenol orange hydroperoxide absorbance; Potency, µM (series often up to 57.1 µM), actives largely listed as inhibitors; 150,000 tested, 0.12% active; AID 1452, 2008; also: nearly all actives have a fitted effect of over 55% in size
#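 Hydroperoxide output read as Fe(III)-xylenol orange absorbance, 573-to-405 nm ratio, after 30 min reaction with 40 uM arachidonic acid. Enzyme: 150 nM purified human 12hLO, 15 min compound preincubation; 25 mM Hepes pH 7.0, room temperature.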
# IMPase Li inh: qHTS Assay for Identifying the Cell-Membrane Permeable IMPase Inhibitors: Potentiation with Lithium; CHO-M1 cells, IP1 TR-FRET (IP-One), carbachol + lithium; Potency, µM (series often up to 59.4 µM), hits mostly inhibitors; 210,000 tested, 0.35% active; AID 1457, 2008;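 also: IP1 builds up when IMPase is blocked and the TR-FRET signal falls; nearly all actives have a fitted effect of over 50% in size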
#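 Concentration–response in CHO-M1 cells, lithium-potentiated; 30 min at 37C. IP1 detected by competitive TR-FRET after 10 min lysis at RT. Hill-fitted AC50.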
# PNC assembly inh: High Content Assay for Compounds that inhibit the Assembly of the Perinucleolar Compartment | PC3M PTB-GFP, PNC prevalence imaging, 16 h; stronger effect = lower value | activity change (PNC), negative = inhibition, % at 10 µM | 140,000 tested, 3.1% active | AID 2417, 2010;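 active = readout at or below -70, meaning at least 70% loss of cells showing the perinucleolar compartment, a nuclear body marking cancer cells; inconclusive = readout between -30 and a set limit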
#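 Read-out is percentage of cells bearing a perinucleolar compartment, from automated 20x imaging of fixed, Hoechst-stained PC3M PTB-GFP cells. Cells were seeded 4 h, then exposed 16 h to compound (23 nl of library stock) in duplicate plates.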
# Hits are given with their value; 0 = inactive; ? = inconclusive; - = no result shown; [ ] = remark or other dose. Sampled rows, rich in hits. Any-hit rate of the full collection: about 11%. Unless noted, calls follow the shape of the dose curve; as a rule, active = well fitted curve in the direction sought with a large enough effect; inconclusive = small, poorly fitted or top-dose-only effect, or another doubt; inactive = no such curve, though single readings can be large; an effect the other way counts as inactive or inconclusive.
SMILES,ALDH1A1 inh,HPGD inh,IMPase inh,ALOX12 inhib,IMPase Li inh,PNC assembly inh
COc1ccc(Cn2c(S(=O)(=O)CC(N)=O)nc3ccccc32)cc1[N+](=O)[O-],7.08µM,-,-,-,0,-
COc1ccccc1C1CC(c2c(-c3ccccc3)c3cc(Cl)ccc3[nH]c2=O)=NN1S(C)(=O)=O (stereo not drawn),?,?,0,0,0,0
COc1cc(OC)c2c(=O)c(-c3ccc4c(c3)OCO4)coc2c1,?,0,-,0,0,-
CC(C)c1ccc(C(=O)CC2(O)C(=O)N(CN3CCOCC3)c3ccccc32)cc1 (stereo not drawn),?,0,0,0,0,0
O=C(c1ccccc1)N1N=C(c2ccco2)CC1c1cccs1 (stereo not drawn),?,-,-,-,0,-
C[C@]12CCC(=O)C=C1CCC1C2C(=O)C[C@]2(C)C1CC[C@]2(O)C(=O)CO (stereo partly drawn),0,0,-,0,0,-
Cc1onc(-c2c(Cl)cccc2Cl)c1C(=O)NC(C)(C)CO,0,0,0,0,0,0
CCOC(=O)CSc1nnc(-c2cccs2)n1-c1ccccc1,?,28.2µM,0,0,0,0
Cc1cc2oc(=O)cc(CN3CCCc4ccccc43)c2cc1C,25µM,0,0,0,?,0
CCNc1ncc2nc(-c3cccs3)c(=O)n(CCC#N)c2n1,?,-,-,-,0,-
COc1ccc(/C=N/NC(=O)c2cccc(NC(=O)c3ccccc3Cl)c2)c(OC)c1,?,-,-,-,0,-
CCC(OC(=O)CN1C(=O)C(=O)c2ccccc21)C(=O)Nc1ccc(S(N)(=O)=O)cc1 (stereo not drawn),0.0891µM,-,-,-,0,-
Cc1ccc(NC(=O)c2sc3nc(CCl)[nH]c(=O)c3c2C)c(C)c1,?,-,-,-,0,-
COc1ccccc1NS(=O)(=O)c1cccc(C(=O)NN=C2CCCCCC2)c1,12.6µM,0,-,0,0,0
O=C(CCCNS(=O)(=O)c1cccc2nsnc12)NCc1ccc(Cl)cc1,?,0,0,0,0,0
Cc1cc(C(=O)N2CCCC(C(=O)c3cc(F)ccc3F)C2)c(C)o1 (stereo not drawn),14.1µM,-,-,-,0,-
O=C(CCc1ccc(S(=O)(=O)NCCc2ccccc2)cc1)NCc1ccco1,5µM,0,0,0,0,0
CC12C=C(/C=C/c3ccccc3)C(C)(C1)C(c1ccccc1)CC2=O (stereo not drawn),0[13.5 µM],-,-,-,-,-
COc1ccc(C2=NN(C(=S)Nc3ccccc3)C(c3ccccc3)C2)cc1 (stereo not drawn),13µM,0,-,0,0,0
O=C(Oc1ccccc1)c1ccc(NC(=O)c2ccco2)cc1,17.8µM,12.6µM,-,0,0,0
CN(C)c1ccc(CN(C(=O)c2ccco2)C2CCS(=O)(=O)C2)cc1 (stereo not drawn),7.1µM,0,0,0,0,?
CCOC(=O)c1sc2nc3c(SCC(=O)O)cc(C(=O)c4cc(F)ccc4O)cn3c(=O)c2c1C,0,0,-,0,0,?
Cc1ccc(/C=C2\SC(=S)N(C3CCS(=O)(=O)C3)C2=O)o1 (stereo not drawn),?,-,-,-,0,-
c1cnc2ccc(C(c3nnnn3C3CCCC3)N3CCSCC3)cc2c1 (stereo not drawn),0,0,0,0,0,-119
